{"source": "paper PMC11006913", "assay_in_all_cases": "PBM; 200 nM protein, PBS", "conditions_in_all_cases": "dsDNA, one strand shown", "key": {"PAX4 [1]": {"target": "T1, PAX4 (Homo sapiens, UniProt O43316 9-242, R200K)", "T1 sequence": "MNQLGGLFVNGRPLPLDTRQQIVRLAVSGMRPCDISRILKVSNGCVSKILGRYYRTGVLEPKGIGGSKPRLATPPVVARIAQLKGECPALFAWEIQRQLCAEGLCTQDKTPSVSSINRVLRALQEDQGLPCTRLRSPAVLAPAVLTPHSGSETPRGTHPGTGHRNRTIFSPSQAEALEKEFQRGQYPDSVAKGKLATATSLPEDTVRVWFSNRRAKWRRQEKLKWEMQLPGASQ"}, "PAX4 [2]": {"target": "T2, PAX4 (Homo sapiens, UniProt O43316 9-242)", "T2 sequence": "T1 sequence with K192R"}, "NKX2-6 [3]": {"target": "T3, NKX2-6 (Homo sapiens, UniProt A6NCS4 118-204)", "T3 sequence": "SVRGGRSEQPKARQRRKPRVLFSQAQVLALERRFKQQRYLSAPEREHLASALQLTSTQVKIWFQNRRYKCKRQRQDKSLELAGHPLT"}, "PAX4 [4]": {"target": "T4, PAX4 (Homo sapiens, UniProt O43316 9-242, R200Q)", "T4 sequence": "T1 sequence with K192Q"}, "PAX4 [5]": {"target": "T5, PAX4 (Homo sapiens, UniProt O43316 9-242, F177V)", "T5 sequence": "T1 sequence with F169V, K192R"}, "PAX4 [6]": {"target": "T6, PAX4 (Homo sapiens, UniProt O43316 9-242, F177Y)", "T6 sequence": "T1 sequence with F169Y, K192R"}, "NKX2-6 [7]": {"target": "T7, NKX2-6 (Homo sapiens, UniProt A6NCS4 118-204, F151L)", "T7 sequence": "T3 sequence with F34L"}, "PAX4 [8]": {"target": "T8, PAX4 (Homo sapiens, UniProt O43316 9-242, R227W)", "T8 sequence": "T1 sequence with K192R, R219W"}, "HOXA2 [9]": {"target": "HOXA2 (Homo sapiens, UniProt O43364 129-215, R185T)", "sequence (O43364 129-215 R185T)": "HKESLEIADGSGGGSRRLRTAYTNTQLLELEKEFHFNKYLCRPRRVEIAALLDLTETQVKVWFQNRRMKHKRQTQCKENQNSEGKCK"}, "HOXA2 [10]": {"target": "HOXA2 (Homo sapiens, UniProt O43364 129-215, R185K)", "sequence (O43364 129-215 R185K)": "as the sequence (O43364 129-215 R185T) above, with T57K counted along it"}, "HOXA2 [11]": {"target": "HOXA2 (Homo sapiens, UniProt O43364 129-215, Y150S)", "sequence (O43364 129-215 Y150S)": "as the sequence (O43364 129-215 R185T) above, with Y22S, T57R counted along it"}, "HOXA2 [12]": {"target": "HOXA2 (Homo sapiens, UniProt O43364 129-215)", "sequence (O43364 129-215)": "as the sequence (O43364 129-215 R185T) above, with T57R counted along it"}, "MSX2 [13]": {"target": "MSX2 (Homo sapiens, UniProt P35548 130-214, R199I)", "sequence (P35548 130-214 R199I)": "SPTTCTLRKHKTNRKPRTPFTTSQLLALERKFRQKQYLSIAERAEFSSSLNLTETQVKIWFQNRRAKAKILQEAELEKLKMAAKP"}, "MSX2 [14]": {"target": "MSX2 (Homo sapiens, UniProt P35548 130-214)", "sequence (P35548 130-214)": "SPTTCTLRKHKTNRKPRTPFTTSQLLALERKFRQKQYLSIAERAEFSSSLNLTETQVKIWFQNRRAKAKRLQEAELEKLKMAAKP"}, "MSX2 [15]": {"target": "MSX2 (Homo sapiens, UniProt P35548 130-214, F161Y)", "sequence (P35548 130-214 F161Y)": "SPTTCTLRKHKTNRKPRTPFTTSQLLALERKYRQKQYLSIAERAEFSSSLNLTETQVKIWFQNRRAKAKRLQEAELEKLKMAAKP"}, "PITX2": {"target": "PITX2 (Homo sapiens, UniProt Q99697 72-157)"}}, "note": "Changes are numbered by the printed parent chain.", "data": [{"sequence": "CCAGGAGC", "values": [{"measurement": "binding signal", "setting": "PAX4 [1]", "value": "9.4 upbm affinity estimate (log intensity, higher = more binding, comparable within an allelic series)"}, {"measurement": "binding signal", "setting": "PAX4 [2]", "value": "9.35 upbm affinity estimate (log intensity, higher = more binding, comparable within an allelic series)"}, {"measurement": "binding signal", "setting": "NKX2-6 [3]", "value": "9.22 upbm affinity estimate (log intensity, higher = more binding, comparable within an allelic series)"}, {"measurement": "binding signal", "setting": "PAX4 [4]", "value": "9.51 upbm affinity estimate (log intensity, higher = more binding, comparable within an allelic series)"}, {"measurement": "binding signal", "setting": "PAX4 [5]", "value": "9.26 upbm affinity estimate (log intensity, higher = more binding, comparable within an allelic series)"}, {"measurement": "binding signal", "setting": "PAX4 [6]", "value": "9.24 upbm affinity estimate (log intensity, higher = more binding, comparable within an allelic series)"}, {"measurement": "binding signal", "setting": "NKX2-6 [7]", "value": "9.26 upbm affinity estimate (log intensity, higher = more binding, comparable within an allelic series)"}, {"measurement": "binding signal", "setting": "PAX4 [8]", "value": "9.32 upbm affinity estimate (log intensity, higher = more binding, comparable within an allelic series)"}]}, {"sequence": "CGGAGCCG", "values": [{"measurement": "binding signal", "setting": "PAX4 [1]", "value": "9.19 upbm affinity estimate (log intensity, higher = more binding, comparable within an allelic series)"}, {"measurement": "binding signal", "setting": "PAX4 [2]", "value": "9.38 upbm affinity estimate (log intensity, higher = more binding, comparable within an allelic series)"}, {"measurement": "binding signal", "setting": "HOXA2 [9]", "value": "7.43 upbm affinity estimate (log intensity, higher = more binding, comparable within an allelic series)"}, {"measurement": "binding signal", "setting": "PAX4 [4]", "value": "9.24 upbm affinity estimate (log intensity, higher = more binding, comparable within an allelic series)"}, {"measurement": "binding signal", "setting": "HOXA2 [10]", "value": "10.1 upbm affinity estimate (log intensity, higher = more binding, comparable within an allelic series)"}, {"measurement": "binding signal", "setting": "PAX4 [5]", "value": "9.03 upbm affinity estimate (log intensity, higher = more binding, comparable within an allelic series)"}, {"measurement": "binding signal", "setting": "PAX4 [6]", "value": "9.04 upbm affinity estimate (log intensity, higher = more binding, comparable within an allelic series)"}, {"measurement": "binding signal", "setting": "PAX4 [8]", "value": "9.09 upbm affinity estimate (log intensity, higher = more binding, comparable within an allelic series)"}, {"measurement": "binding signal", "setting": "HOXA2 [11]", "value": "10.4 upbm affinity estimate (log intensity, higher = more binding, comparable within an allelic series)"}, {"measurement": "binding signal", "setting": "HOXA2 [12]", "value": "7.23 upbm affinity estimate (log intensity, higher = more binding, comparable within an allelic series)"}]}, {"sequence": "GGCTTCCA", "values": [{"measurement": "binding signal", "setting": "PAX4 [1]", "value": "9.19 upbm affinity estimate (log intensity, higher = more binding, comparable within an allelic series)"}, {"measurement": "binding signal", "setting": "PAX4 [2]", "value": "9.03 upbm affinity estimate (log intensity, higher = more binding, comparable within an allelic series)"}, {"measurement": "binding signal", "setting": "HOXA2 [9]", "value": "7.05 upbm affinity estimate (log intensity, higher = more binding, comparable within an allelic series)"}, {"measurement": "binding signal", "setting": "PAX4 [4]", "value": "9.42 upbm affinity estimate (log intensity, higher = more binding, comparable within an allelic series)"}, {"measurement": "binding signal", "setting": "HOXA2 [10]", "value": "10.4 upbm affinity estimate (log intensity, higher = more binding, comparable within an allelic series)"}, {"measurement": "binding signal", "setting": "PAX4 [5]", "value": "9.33 upbm affinity estimate (log intensity, higher = more binding, comparable within an allelic series)"}, {"measurement": "binding signal", "setting": "PAX4 [6]", "value": "9.37 upbm affinity estimate (log intensity, higher = more binding, comparable within an allelic series)"}, {"measurement": "binding signal", "setting": "PAX4 [8]", "value": "9.41 upbm affinity estimate (log intensity, higher = more binding, comparable within an allelic series)"}, {"measurement": "binding signal", "setting": "HOXA2 [11]", "value": "10.5 upbm affinity estimate (log intensity, higher = more binding, comparable within an allelic series)"}, {"measurement": "binding signal", "setting": "HOXA2 [12]", "value": "7.18 upbm affinity estimate (log intensity, higher = more binding, comparable within an allelic series)"}]}, {"sequence": "AGGGGGCC", "values": [{"measurement": "binding signal", "setting": "PAX4 [1]", "value": "8.96 upbm affinity estimate (log intensity, higher = more binding, comparable within an allelic series)"}, {"measurement": "binding signal", "setting": "PAX4 [2]", "value": "9.02 upbm affinity estimate (log intensity, higher = more binding, comparable within an allelic series)"}, {"measurement": "binding signal", "setting": "HOXA2 [9]", "value": "7.23 upbm affinity estimate (log intensity, higher = more binding, comparable within an allelic series)"}, {"measurement": "binding signal", "setting": "MSX2 [13]", "value": "9.51 upbm affinity estimate (log intensity, higher = more binding, comparable within an allelic series)"}, {"measurement": "binding signal", "setting": "PAX4 [4]", "value": "9.05 upbm affinity estimate (log intensity, higher = more binding, comparable within an allelic series)"}, {"measurement": "binding signal", "setting": "HOXA2 [10]", "value": "10.2 upbm affinity estimate (log intensity, higher = more binding, comparable within an allelic series)"}, {"measurement": "binding signal", "setting": "PAX4 [5]", "value": "9.04 upbm affinity estimate (log intensity, higher = more binding, comparable within an allelic series)"}, {"measurement": "binding signal", "setting": "MSX2 [14]", "value": "9.64 upbm affinity estimate (log intensity, higher = more binding, comparable within an allelic series)"}, {"measurement": "binding signal", "setting": "PAX4 [6]", "value": "9.04 upbm affinity estimate (log intensity, higher = more binding, comparable within an allelic series)"}, {"measurement": "binding signal", "setting": "MSX2 [15]", "value": "9.59 upbm affinity estimate (log intensity, higher = more binding, comparable within an allelic series)"}, {"measurement": "binding signal", "setting": "PAX4 [8]", "value": "9.1 upbm affinity estimate (log intensity, higher = more binding, comparable within an allelic series)"}, {"measurement": "binding signal", "setting": "HOXA2 [11]", "value": "10.2 upbm affinity estimate (log intensity, higher = more binding, comparable within an allelic series)"}, {"measurement": "binding signal", "setting": "HOXA2 [12]", "value": "7.17 upbm affinity estimate (log intensity, higher = more binding, comparable within an allelic series)"}]}, {"sequence": "TAAAGTAA", "values": [{"measurement": "binding signal", "setting": "PAX4 [1]", "value": "10.7 upbm affinity estimate (log intensity, higher = more binding, comparable within an allelic series)"}, {"measurement": "binding signal", "setting": "PAX4 [2]", "value": "10.9 upbm affinity estimate (log intensity, higher = more binding, comparable within an allelic series)"}, {"measurement": "binding signal", "setting": "PAX4 [4]", "value": "10.8 upbm affinity estimate (log intensity, higher = more binding, comparable within an allelic series)"}]}, {"sequence": "GCGCCACC", "values": [{"measurement": "binding signal", "setting": "PAX4 [1]", "value": "9.38 upbm affinity estimate (log intensity, higher = more binding, comparable within an allelic series)"}, {"measurement": "binding signal", "setting": "PAX4 [2]", "value": "9.4 upbm affinity estimate (log intensity, higher = more binding, comparable within an allelic series)"}, {"measurement": "binding signal", "setting": "PAX4 [4]", "value": "9.4 upbm affinity estimate (log intensity, higher = more binding, comparable within an allelic series)"}, {"measurement": "binding signal", "setting": "PITX2", "value": "7.93 upbm affinity estimate (log intensity, higher = more binding, comparable within an allelic series)"}, {"measurement": "binding signal", "setting": "PAX4 [5]", "value": "9.23 upbm affinity estimate (log intensity, higher = more binding, comparable within an allelic series)"}, {"measurement": "binding signal", "setting": "PAX4 [6]", "value": "9.26 upbm affinity estimate (log intensity, higher = more binding, comparable within an allelic series)"}, {"measurement": "binding signal", "setting": "PAX4 [8]", "value": "9.32 upbm affinity estimate (log intensity, higher = more binding, comparable within an allelic series)"}]}, {"sequence": "CGTCCCCC", "values": [{"measurement": "binding signal", "setting": "PAX4 [1]", "value": "9.1 upbm affinity estimate (log intensity, higher = more binding, comparable within an allelic series)"}, {"measurement": "binding signal", "setting": "PAX4 [2]", "value": "9.14 upbm affinity estimate (log intensity, higher = more binding, comparable within an allelic series)"}, {"measurement": "binding signal", "setting": "NKX2-6 [3]", "value": "9.4 upbm affinity estimate (log intensity, higher = more binding, comparable within an allelic series)"}, {"measurement": "binding signal", "setting": "PAX4 [4]", "value": "9.11 upbm affinity estimate (log intensity, higher = more binding, comparable within an allelic series)"}, {"measurement": "binding signal", "setting": "PAX4 [5]", "value": "9.08 upbm affinity estimate (log intensity, higher = more binding, comparable within an allelic series)"}, {"measurement": "binding signal", "setting": "PAX4 [6]", "value": "9.19 upbm affinity estimate (log intensity, higher = more binding, comparable within an allelic series)"}, {"measurement": "binding signal", "setting": "NKX2-6 [7]", "value": "9.03 upbm affinity estimate (log intensity, higher = more binding, comparable within an allelic series)"}, {"measurement": "binding signal", "setting": "PAX4 [8]", "value": "9.21 upbm affinity estimate (log intensity, higher = more binding, comparable within an allelic series)"}]}, {"sequence": "GCCCAGCC", "values": [{"measurement": "binding signal", "setting": "PAX4 [1]", "value": "9.23 upbm affinity estimate (log intensity, higher = more binding, comparable within an allelic series)"}, {"measurement": "binding signal", "setting": "PAX4 [2]", "value": "9.33 upbm affinity estimate (log intensity, higher = more binding, comparable within an allelic series)"}, {"measurement": "binding signal", "setting": "PAX4 [4]", "value": "9.24 upbm affinity estimate (log intensity, higher = more binding, comparable within an allelic series)"}, {"measurement": "binding signal", "setting": "PITX2", "value": "7.91 upbm affinity estimate (log intensity, higher = more binding, comparable within an allelic series)"}, {"measurement": "binding signal", "setting": "PAX4 [5]", "value": "9.15 upbm affinity estimate (log intensity, higher = more binding, comparable within an allelic series)"}, {"measurement": "binding signal", "setting": "PAX4 [6]", "value": "9.11 upbm affinity estimate (log intensity, higher = more binding, comparable within an allelic series)"}, {"measurement": "binding signal", "setting": "PAX4 [8]", "value": "9.23 upbm affinity estimate (log intensity, higher = more binding, comparable within an allelic series)"}]}, {"sequence": "CTAATAAC", "values": [{"measurement": "binding signal", "setting": "PAX4 [1]", "value": "11.1 upbm affinity estimate (log intensity, higher = more binding, comparable within an allelic series)"}, {"measurement": "binding signal", "setting": "PAX4 [2]", "value": "11.3 upbm affinity estimate (log intensity, higher = more binding, comparable within an allelic series)"}, {"measurement": "binding signal", "setting": "PAX4 [4]", "value": "11.1 upbm affinity estimate (log intensity, higher = more binding, comparable within an allelic series)"}, {"measurement": "binding signal", "setting": "PAX4 [5]", "value": "10.4 upbm affinity estimate (log intensity, higher = more binding, comparable within an allelic series)"}]}]}
